# Laboratory results: the supplement of paper PMC10849652
# About 7,900 targets were measured; listed, in parts, are those with a hit and a random draw of the rest. About 0.6% of all pairs of compound and target were hits.
# Compound: C1=CC=C(C=C1)[C@H](COC2=CC3=C(C=C2)NC(=O)N3)NC(=O)C4=CC=CN(C4=O)CC5=CC(=C(C=C5)F)F
# Test: log2 fold change, soluble protein after heating vs DMSO (PISA); higher = thermal stabilisation; K562 cells, 10 uM, 30 min; active = over 0.2 and 3.5 SD of the protein, either way, in both replicates (recomputed)
# How it was run: (§1)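 K562 cells at 2×10^6 cells/mL were treated for 30 min with 10 μM compound, and aliquots were heated for 3 min over 48°C-58°C before pooling. Extraction used PBS with 0.5% NP-40 at 4°C, and soluble protein was the supernatant after 21,000xg for 90 min, measured by TMTpro 16plex LC-MS/MS with channel sums equalised. Thermal stability values, relative to control samples and from duplicates, are log2 fold changes.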
# Chain of UniProt A3KMH1 (A3KMH1 whole entry, looked up): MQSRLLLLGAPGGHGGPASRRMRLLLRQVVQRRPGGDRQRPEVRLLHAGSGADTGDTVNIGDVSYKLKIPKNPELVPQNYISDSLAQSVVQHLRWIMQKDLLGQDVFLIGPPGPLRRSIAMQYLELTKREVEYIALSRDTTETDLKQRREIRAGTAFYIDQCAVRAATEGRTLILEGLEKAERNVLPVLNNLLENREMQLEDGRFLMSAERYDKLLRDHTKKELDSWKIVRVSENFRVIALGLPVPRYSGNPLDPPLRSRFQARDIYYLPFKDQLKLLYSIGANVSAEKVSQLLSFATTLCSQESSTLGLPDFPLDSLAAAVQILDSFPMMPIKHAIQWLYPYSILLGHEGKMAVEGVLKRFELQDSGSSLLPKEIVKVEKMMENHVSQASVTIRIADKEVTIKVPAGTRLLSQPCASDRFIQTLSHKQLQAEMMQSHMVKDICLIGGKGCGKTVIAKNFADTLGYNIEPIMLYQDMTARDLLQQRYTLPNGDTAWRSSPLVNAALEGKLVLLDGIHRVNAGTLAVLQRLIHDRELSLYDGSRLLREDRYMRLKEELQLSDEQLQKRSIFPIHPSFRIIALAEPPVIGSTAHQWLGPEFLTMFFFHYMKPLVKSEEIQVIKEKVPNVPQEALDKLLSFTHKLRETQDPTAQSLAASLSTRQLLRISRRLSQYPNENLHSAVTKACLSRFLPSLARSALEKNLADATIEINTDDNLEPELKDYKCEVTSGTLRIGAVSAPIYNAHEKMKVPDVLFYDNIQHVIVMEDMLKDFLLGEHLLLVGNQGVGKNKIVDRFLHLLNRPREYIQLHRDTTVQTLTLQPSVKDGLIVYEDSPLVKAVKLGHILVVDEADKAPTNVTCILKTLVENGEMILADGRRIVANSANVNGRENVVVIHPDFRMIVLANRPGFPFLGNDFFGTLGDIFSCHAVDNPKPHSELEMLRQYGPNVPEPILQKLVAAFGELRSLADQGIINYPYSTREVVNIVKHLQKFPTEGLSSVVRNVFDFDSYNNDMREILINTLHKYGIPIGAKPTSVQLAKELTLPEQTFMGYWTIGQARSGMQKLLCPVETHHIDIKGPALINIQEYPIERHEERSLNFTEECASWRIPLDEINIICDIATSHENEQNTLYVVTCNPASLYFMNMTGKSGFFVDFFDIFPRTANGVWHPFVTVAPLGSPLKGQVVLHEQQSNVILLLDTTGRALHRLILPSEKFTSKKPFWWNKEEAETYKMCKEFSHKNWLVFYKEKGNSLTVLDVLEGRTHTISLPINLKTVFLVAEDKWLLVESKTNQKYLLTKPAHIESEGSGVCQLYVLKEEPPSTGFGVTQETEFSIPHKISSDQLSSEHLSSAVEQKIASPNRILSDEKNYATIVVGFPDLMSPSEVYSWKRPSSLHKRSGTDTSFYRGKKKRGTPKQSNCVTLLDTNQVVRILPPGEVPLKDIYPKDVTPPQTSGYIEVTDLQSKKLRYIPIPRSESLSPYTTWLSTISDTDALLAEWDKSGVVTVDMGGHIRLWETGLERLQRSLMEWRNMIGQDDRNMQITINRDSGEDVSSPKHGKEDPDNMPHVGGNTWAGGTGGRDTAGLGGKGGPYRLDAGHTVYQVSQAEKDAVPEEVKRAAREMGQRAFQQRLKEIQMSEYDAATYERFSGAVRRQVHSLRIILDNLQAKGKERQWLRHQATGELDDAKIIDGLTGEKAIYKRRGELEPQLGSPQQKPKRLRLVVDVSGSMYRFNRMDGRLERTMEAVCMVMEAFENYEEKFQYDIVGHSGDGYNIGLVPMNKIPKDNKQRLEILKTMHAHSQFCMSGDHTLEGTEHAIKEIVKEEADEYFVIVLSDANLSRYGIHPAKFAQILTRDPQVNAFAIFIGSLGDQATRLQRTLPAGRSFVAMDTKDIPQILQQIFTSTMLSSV
# Chain of UniProt Q8N4H5 (Q8N4H5 whole entry, looked up): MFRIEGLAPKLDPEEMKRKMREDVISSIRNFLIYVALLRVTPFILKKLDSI
# Chain of UniProt A0JNW5 (A0JNW5 whole entry, looked up): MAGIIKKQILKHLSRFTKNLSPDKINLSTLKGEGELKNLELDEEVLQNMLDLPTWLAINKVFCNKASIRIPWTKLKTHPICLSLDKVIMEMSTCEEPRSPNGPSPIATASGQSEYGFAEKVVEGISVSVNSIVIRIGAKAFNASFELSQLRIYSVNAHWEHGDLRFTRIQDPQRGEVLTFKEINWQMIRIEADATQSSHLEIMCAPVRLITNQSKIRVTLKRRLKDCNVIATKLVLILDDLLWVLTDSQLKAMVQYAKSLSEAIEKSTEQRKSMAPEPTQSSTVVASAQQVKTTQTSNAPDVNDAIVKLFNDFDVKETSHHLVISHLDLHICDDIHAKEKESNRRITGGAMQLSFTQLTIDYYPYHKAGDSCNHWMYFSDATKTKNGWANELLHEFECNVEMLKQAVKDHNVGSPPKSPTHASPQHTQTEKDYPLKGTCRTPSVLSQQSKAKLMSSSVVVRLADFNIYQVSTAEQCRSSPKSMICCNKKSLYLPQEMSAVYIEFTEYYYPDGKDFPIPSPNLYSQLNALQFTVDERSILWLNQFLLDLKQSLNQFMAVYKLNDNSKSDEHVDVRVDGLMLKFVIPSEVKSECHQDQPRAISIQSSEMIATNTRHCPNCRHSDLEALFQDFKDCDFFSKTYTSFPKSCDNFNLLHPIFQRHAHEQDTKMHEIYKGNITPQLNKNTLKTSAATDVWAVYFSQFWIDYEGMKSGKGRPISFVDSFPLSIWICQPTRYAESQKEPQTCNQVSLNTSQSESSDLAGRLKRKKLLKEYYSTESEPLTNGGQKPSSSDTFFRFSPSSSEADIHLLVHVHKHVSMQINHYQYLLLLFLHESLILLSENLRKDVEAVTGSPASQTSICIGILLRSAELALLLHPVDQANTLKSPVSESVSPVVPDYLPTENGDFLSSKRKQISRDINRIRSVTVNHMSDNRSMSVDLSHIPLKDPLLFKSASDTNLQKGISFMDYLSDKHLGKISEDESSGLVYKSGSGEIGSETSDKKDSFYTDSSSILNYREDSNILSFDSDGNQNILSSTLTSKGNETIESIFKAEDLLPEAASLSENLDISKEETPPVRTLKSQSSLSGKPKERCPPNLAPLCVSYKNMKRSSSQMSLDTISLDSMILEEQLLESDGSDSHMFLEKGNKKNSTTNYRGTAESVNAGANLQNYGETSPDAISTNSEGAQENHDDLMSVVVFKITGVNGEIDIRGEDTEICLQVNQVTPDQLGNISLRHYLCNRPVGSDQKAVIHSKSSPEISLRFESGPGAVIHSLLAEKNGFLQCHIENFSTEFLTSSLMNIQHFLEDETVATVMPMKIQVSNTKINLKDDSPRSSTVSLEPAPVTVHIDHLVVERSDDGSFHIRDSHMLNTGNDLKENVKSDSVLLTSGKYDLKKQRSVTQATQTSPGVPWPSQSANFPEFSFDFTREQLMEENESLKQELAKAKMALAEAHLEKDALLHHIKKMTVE
# Chain of UniProt Q9Y5L0 (Q9Y5L0 whole entry, looked up): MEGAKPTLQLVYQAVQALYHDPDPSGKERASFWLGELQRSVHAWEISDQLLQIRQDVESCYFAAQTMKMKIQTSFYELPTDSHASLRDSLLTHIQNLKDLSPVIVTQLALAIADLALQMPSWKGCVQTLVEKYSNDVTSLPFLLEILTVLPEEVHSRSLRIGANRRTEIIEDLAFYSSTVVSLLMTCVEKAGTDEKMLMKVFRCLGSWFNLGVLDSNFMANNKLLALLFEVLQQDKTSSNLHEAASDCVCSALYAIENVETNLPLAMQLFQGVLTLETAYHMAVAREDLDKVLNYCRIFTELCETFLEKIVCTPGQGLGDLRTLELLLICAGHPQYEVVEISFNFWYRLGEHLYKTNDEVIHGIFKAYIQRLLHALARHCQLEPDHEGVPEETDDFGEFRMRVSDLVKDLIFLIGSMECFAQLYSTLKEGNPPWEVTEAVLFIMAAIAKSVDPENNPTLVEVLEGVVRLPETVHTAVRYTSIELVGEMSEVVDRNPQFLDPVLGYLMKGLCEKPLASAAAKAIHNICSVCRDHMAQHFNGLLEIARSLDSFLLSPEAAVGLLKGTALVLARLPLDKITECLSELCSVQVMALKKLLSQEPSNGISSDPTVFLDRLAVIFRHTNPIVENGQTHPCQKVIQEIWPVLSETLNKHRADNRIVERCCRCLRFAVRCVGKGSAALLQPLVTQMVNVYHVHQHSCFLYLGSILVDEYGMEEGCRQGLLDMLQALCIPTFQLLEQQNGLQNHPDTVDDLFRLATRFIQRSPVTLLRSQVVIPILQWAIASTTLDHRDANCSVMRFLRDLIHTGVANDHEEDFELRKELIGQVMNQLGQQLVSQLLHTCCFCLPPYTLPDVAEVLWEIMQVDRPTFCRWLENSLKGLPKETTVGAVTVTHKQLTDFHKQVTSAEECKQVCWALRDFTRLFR
# Chain of UniProt Q9NP79 (Q9NP79 whole entry, looked up): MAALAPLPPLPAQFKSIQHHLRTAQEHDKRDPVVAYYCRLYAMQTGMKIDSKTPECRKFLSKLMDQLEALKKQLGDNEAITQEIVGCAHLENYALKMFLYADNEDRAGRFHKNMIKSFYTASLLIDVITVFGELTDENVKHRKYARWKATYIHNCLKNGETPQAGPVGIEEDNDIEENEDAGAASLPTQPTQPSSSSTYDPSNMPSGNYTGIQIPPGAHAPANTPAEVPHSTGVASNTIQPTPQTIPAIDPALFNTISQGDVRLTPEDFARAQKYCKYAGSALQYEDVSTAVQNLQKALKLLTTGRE
# Chain of UniProt Q15906 (Q15906 whole entry, looked up): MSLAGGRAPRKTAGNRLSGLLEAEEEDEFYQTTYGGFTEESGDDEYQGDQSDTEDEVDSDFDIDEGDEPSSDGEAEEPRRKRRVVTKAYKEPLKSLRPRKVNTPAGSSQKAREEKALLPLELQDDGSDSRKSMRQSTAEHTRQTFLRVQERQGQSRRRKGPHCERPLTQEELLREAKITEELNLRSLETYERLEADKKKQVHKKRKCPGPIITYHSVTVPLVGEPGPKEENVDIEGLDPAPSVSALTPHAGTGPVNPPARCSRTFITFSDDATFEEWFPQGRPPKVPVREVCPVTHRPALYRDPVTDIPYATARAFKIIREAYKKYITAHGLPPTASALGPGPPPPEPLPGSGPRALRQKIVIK
# Chain of UniProt Q9UDW1 (Q9UDW1 whole entry, looked up): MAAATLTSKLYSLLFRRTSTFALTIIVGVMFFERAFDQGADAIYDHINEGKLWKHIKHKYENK
row,Target,log2 fold change
1,VTA1 (UniProt Q9NP79),0.007 (inactive)
2,WDR4 isoform 3 (UniProt P57081),-0.18 (inactive)
3,UNC119B (UniProt A6NIH7),-0.093 (inactive)
4,TSPAN13 (UniProt O95857),-0.195 (inactive)
5,USP25 isoform 3 (UniProt Q9UHP3),-0.02 (inactive)
6,UHRF1BP1 (UniProt Q6BDS2),-0.01 (inactive)
7,VPS72 isoform 2 (UniProt Q15906),0.123 (inactive)
8,TTC38 (UniProt Q5R3I4),0.046 (inactive)
9,UBA52 (UniProt P62987),0.088 (inactive)
10,UBE4B isoform 4 (UniProt O95155),-0.019 (inactive)
11,UBAP1 isoform 4 (UniProt Q9NZ09),0.021 (inactive)
12,UCHL5 isoform 3 (UniProt Q9Y5K5),0.021 (inactive)
13,UBE4A isoform 2 (UniProt Q14139),-0.051 (inactive)
14,UFM1 (UniProt P61960),-0.019 (inactive)
15,TOMM5 isoform 2 (UniProt Q8N4H5),0.034 (inactive)
16,VRK2 (UniProt Q86Y07),0.001 (inactive)
17,USP9X (UniProt Q93008),-0.049 (inactive)
18,UFM1 isoform 2 (UniProt P61960),-0.032 (inactive)

row,Target,log2 fold change
1,WBP4 (UniProt O75554),0.012 (inactive)
2,TNPO3 (UniProt Q9Y5L0),-0.035 (inactive)
3,UBLCP1 (UniProt Q8WVY7),-0.066 (inactive)
4,TMEM161A (UniProt Q9NX61),-0.055 (inactive)
5,WDR18 (UniProt Q9BV38),0 (inactive)
6,UBE2S (UniProt Q16763),0.002 (inactive)
7,TMEM9 (UniProt Q9P0T7),0.008 (inactive)
8,TXN2 (UniProt Q99757),0.027 (inactive)
9,VPS13B (UniProt Q7Z7G8),0 (inactive)
10,USP34 (UniProt Q70CQ2),-0.083 (inactive)
11,WARS1 (UniProt G3V3P2),0.095 (inactive)
12,USP48 (UniProt Q86UV5),0 (inactive)
13,UHRF1BP1L (UniProt A0JNW5),0.024 (inactive)
14,VPS37A (UniProt Q8NEZ2),-0.076 (inactive)
15,WARS1 (UniProt G3V5U1),0.193 (inactive)
16,VWA8 (UniProt A3KMH1),-0.03 (inactive)
17,UQCR10 (UniProt Q9UDW1),-0.032 (inactive)

# Compound: CC1=C(SC2=C1C(=N[C@H](C3=NN=C(N32)C)CC(=O)N)C4=CC=C(C=C4)Cl)C
# Test: as above
# How it was run: as §1
row,Target,log2 fold change
1,VTA1 (UniProt Q9NP79),0.062 (inactive)
2,UNC119B (UniProt A6NIH7),-0.013 (inactive)
3,TSPAN13 (UniProt O95857),0.023 (inactive)
4,USP25 isoform 3 (UniProt Q9UHP3),0.024 (inactive)
5,UHRF1BP1 (UniProt Q6BDS2),0.109 (inactive)
6,VPS72 isoform 2 (UniProt Q15906),-0.106 (inactive)
7,TTC38 (UniProt Q5R3I4),0.049 (inactive)
8,UBA52 (UniProt P62987),-0.301 (inactive)
9,UBE4B isoform 4 (UniProt O95155),0.03 (inactive)
10,UBAP1 isoform 4 (UniProt Q9NZ09),0.005 (inactive)
11,UCHL5 isoform 3 (UniProt Q9Y5K5),0.232 (inactive)
12,UBE4A isoform 2 (UniProt Q14139),-0.067 (inactive)
13,UFM1 (UniProt P61960),0.363 (inactive)
14,TOMM5 isoform 2 (UniProt Q8N4H5),0.047 (inactive)
15,VRK2 (UniProt Q86Y07),0.004 (inactive)
16,USP9X (UniProt Q93008),0.028 (inactive)

row,Target,log2 fold change
1,UFM1 isoform 2 (UniProt P61960),-0.009 (inactive)
2,WBP4 (UniProt O75554),0.009 (inactive)
3,TNPO3 (UniProt Q9Y5L0),0.063 (inactive)
4,UBLCP1 (UniProt Q8WVY7),0.067 (inactive)
5,TMEM161A (UniProt Q9NX61),0.017 (inactive)
6,WDR18 (UniProt Q9BV38),0.011 (inactive)
7,UBE2S (UniProt Q16763),0.053 (inactive)
8,TMEM9 (UniProt Q9P0T7),0.02 (inactive)
9,TXN2 (UniProt Q99757),0.144 (inactive)
10,VPS13B (UniProt Q7Z7G8),-0.008 (inactive)
11,USP34 (UniProt Q70CQ2),0.081 (inactive)
12,UHRF1BP1L (UniProt A0JNW5),0.099 (inactive)
13,VPS37A (UniProt Q8NEZ2),0.088 (inactive)
14,VWA8 (UniProt A3KMH1),0.023 (inactive)
15,UQCR10 (UniProt Q9UDW1),0.036 (inactive)

# Compound: CC1=C2C(=CC=C1)N=C(N(C2=O)C3=CC=CC=C3C)CN4C=NC5=C(N=CN=C54)N
# Test: as above
# How it was run: as §1
row,Target,log2 fold change
1,VTA1 (UniProt Q9NP79),0.104 (inactive)
2,UNC119B (UniProt A6NIH7),0.094 (inactive)
3,TSPAN13 (UniProt O95857),0.639 (active)
4,USP25 isoform 3 (UniProt Q9UHP3),0.068 (inactive)
5,UHRF1BP1 (UniProt Q6BDS2),0.006 (inactive)
6,VPS72 isoform 2 (UniProt Q15906),0.055 (inactive)
7,TTC38 (UniProt Q5R3I4),0.032 (inactive)
8,UBA52 (UniProt P62987),-0.569 (inactive)
9,UBE4B isoform 4 (UniProt O95155),0.019 (inactive)
10,UBAP1 isoform 4 (UniProt Q9NZ09),0.129 (inactive)
11,UCHL5 isoform 3 (UniProt Q9Y5K5),-0.123 (inactive)
12,UBE4A isoform 2 (UniProt Q14139),0.013 (inactive)
13,UFM1 (UniProt P61960),0.049 (inactive)
14,TOMM5 isoform 2 (UniProt Q8N4H5),-0.032 (inactive)
15,VRK2 (UniProt Q86Y07),0.011 (inactive)
16,USP9X (UniProt Q93008),0.057 (inactive)

row,Target,log2 fold change
1,UFM1 isoform 2 (UniProt P61960),0.066 (inactive)
2,WBP4 (UniProt O75554),-0.024 (inactive)
3,TNPO3 (UniProt Q9Y5L0),0.014 (inactive)
4,UBLCP1 (UniProt Q8WVY7),0.066 (inactive)
5,TMEM161A (UniProt Q9NX61),0.098 (inactive)
6,WDR18 (UniProt Q9BV38),-0.019 (inactive)
7,UBE2S (UniProt Q16763),0.106 (inactive)
8,TMEM9 (UniProt Q9P0T7),-0.002 (inactive)
9,TXN2 (UniProt Q99757),0.039 (inactive)
10,VPS13B (UniProt Q7Z7G8),0.068 (inactive)
11,USP34 (UniProt Q70CQ2),0.142 (inactive)
12,UHRF1BP1L (UniProt A0JNW5),0.05 (inactive)
13,VPS37A (UniProt Q8NEZ2),0.126 (inactive)
14,VWA8 (UniProt A3KMH1),0.091 (inactive)
15,UQCR10 (UniProt Q9UDW1),0.142 (inactive)
